Measured values reported in the supplement of paper PMC11732987, “Enantioselective OTUD7B fragment discovery through chemoproteomics screening and high-throughput optimisation” (Communications Chemistry, 2025).

Biological target: USP14 (UniProt P54578)
Experiment: log2 ratio of Biotin-Ahx-Ub-VS probe labelling (fragment/DMSO); higher = less target engagement (more negative = stronger competition), active = hit call of the paper (q ≤ 0.05, log2 ratio ≤ -1)
Conditions: compound concentration: 200 uM; treatment time: 3 h
Procedure: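 Competitive ABPP in HEK293T cell lysate. Lysates were treated with each chloroacetamide fragment at 200 µM for 3 h, then with Biotin-Ahx-Ub-VS (0.5 µM, 1 h), NeutrAvidin-enriched and analysed by diaPASEF LC-MS/MS. Protein LFQ was median-normalised; average log2 ratio is fragment/DMSO from an unpaired t-test (n=3 treated, n=44 DMSO). Hits: q ≤ 0.05, log2 ratio ≤ -1, unique peptides ≥ 2.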

Sequence of USP14 (P54578 whole entry, the tested form may be a part): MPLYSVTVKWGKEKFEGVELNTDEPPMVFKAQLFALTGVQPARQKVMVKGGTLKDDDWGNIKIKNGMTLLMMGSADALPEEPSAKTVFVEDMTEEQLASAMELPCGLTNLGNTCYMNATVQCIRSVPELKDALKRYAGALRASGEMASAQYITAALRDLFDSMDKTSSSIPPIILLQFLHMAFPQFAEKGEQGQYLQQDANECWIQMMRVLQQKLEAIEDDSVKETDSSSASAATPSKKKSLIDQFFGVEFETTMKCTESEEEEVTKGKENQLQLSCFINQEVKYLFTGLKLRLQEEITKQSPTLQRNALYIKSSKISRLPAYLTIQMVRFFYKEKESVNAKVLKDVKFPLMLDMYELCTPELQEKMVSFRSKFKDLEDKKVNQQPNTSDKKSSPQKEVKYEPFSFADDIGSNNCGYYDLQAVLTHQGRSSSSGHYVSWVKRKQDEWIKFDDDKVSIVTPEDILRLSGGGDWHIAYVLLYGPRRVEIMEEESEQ

log2 ratio of Biotin-Ahx-Ub-VS probe labelling, active:
O=C(CCl)N1CCc2[nH]c3ccccc3c2C1 -1.05

log2 ratio of Biotin-Ahx-Ub-VS probe labelling, inactive:
COCC1C=CCCN1C(=O)CCl (stereo not given) -0.0905, O=C(CCl)N(C1=CCCCC1)C1CC1 -0.423, CN(C)C(=O)c1ccc(NC(=O)CCl)cc1 -0.162, Cc1ccccc1OCC(=O)N1CCN(C(=O)CCl)CC1 -0.131, O=C(CCl)N1CCCC2CCCCC21 (stereo not given) -0.25, O=C(CCl)N1CC2(CCOCC2)C1 -0.191, CN(C)S(=O)(=O)c1ccccc1CNC(=O)CCl 0.0554, O=C(CCl)NCc1ccc(N2CCOCC2)c(F)c1 0.1, CC(NC(=O)CCl)c1cccc2ccccc12 (stereo not given) -0.209, Cc1cccc(N(CCC#N)C(=O)CCl)c1C 0.0267, O=C(CCl)NCc1ccc(N2CCOCC2)nc1 -0.262, N#Cc1cnn(-c2ccccc2)c1NC(=O)CCl -0.345, Cc1cc(Cl)ccc1NC(=O)CCl -0.0914, Cl.O=C(CN1CCN(C(=O)CCl)CC1)Nc1ccc(F)cc1 -0.0648, Cc1cc(NC(=O)CCl)n(-c2ccccc2)n1 0.0764, O=C(CCl)Nc1cc2c(cc1Cl)OCCO2 0.233, Cc1cccc(NC(=O)[C@@H]2CCCN2C(=O)CCl)n1 -0.519, Cl.O=C(CCl)NCCc1ncc(F)cc1F -0.31, Cc1ccc(CN(C)C(=O)CCl)o1 -0.0502, O=C(CCl)N1CCOC2(CCC2)C1 0.0484, CC(NC(=O)CCl)c1csc(-c2ccccc2)n1.Cl (stereo not given) -0.367, O=C(CCl)Nc1ccc(Cl)c(F)c1 -0.481, Cc1ccc(CC(CO)CNC(=O)CCl)cc1 (stereo not given) -0.262, O=C(CCl)N1CCC(C(=O)N2CCCC2)CC1 -0.0629, C#Cc1cccc(NC(=O)CCl)c1 -0.191, CCN1C(=O)C2CN(C(=O)CCl)CCN2C1=O (stereo not given) -0.176, CC(O)CC1CCN(C(=O)CCl)CC1 (stereo not given) -0.442, O=C(CCl)N1CCc2ccccc2C(O)C1 (stereo not given) -0.255, CCCn1nccc1NC(=O)CCl -0.663, O=C(CCl)Nc1nc(-c2cccs2)cs1 0.15, O=C(CCl)Nc1cccc(NC(=O)c2ccccc2)c1 0.235, Cc1ccn2cc(CNC(=O)CCl)nc2c1.Cl 0.000672, O=C(CCl)N1CC=C(c2c[nH]c3ccccc23)CC1 -0.573, Cc1cc(C(=O)NC2CCN(C(=O)CCl)CC2)no1 -0.31, CC(NC(=O)CCl)c1cccc(Cl)c1 (stereo not given) -0.42, Cc1ccc(CNC(=O)CCl)nc1C.Cl -0.372, C[C@@H](NC(=O)CCl)c1cccc(C#N)c1 -0.243, Cc1ccc(N2CCC(NC(=O)CCl)C2=O)cc1 (stereo not given) -0.0106, O=C(CCl)N1CCC(C(=O)N2CCCCCC2)CC1 -0.204
